# 12-LOX inh: ALOX12 (human) lipoxygenase inhibition; purified 12hLO, xylenol orange hydroperoxide absorbance; Potency, µM (doses to about 108 µM), without a hit: at the highest dose activity change, negative = inhibition, most hits filed as inhibitors; 1.1% of 580,000 active
#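 Purified human 12hLO at 150 nM in 25 mM Hepes, 0.01% Triton X-100, pH 7.0, preincubated 15 min at room temperature with compound. Reaction started with 40 uM arachidonic acid, 30 min at room temperature. Hydroperoxide measured by Fe-xylenol orange, 573/405 nm absorbance ratio.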
# GCN5L2 inh: blocks human GCN5L2 histone acetyltransferase; Q92830; GCN5L2 HAT assay, ThioGlo1 CoA-SH fluorescence; Potency, µM (series often up to 58.9 µM), for inactives: at the top dose activity change, negative = inhibition, actives largely listed as inhibitors; 0.21% of 390,000 active; AID 504327
#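 Compounds, pin-transferred from DMSO stocks, meet 20nM GCN5L2 for 15 min before the reaction begins with H3(1-25) peptide (75uM) and acetyl-CoA (70uM). Thiol-reactive ThioGlo1 reports CoA release over 20 min at room temperature.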
# VDR inhibitor: blocks the human vitamin D receptor; P11473; AID 504847; VDR-SRC2-3 peptide fluorescence polarization, 2 h; Potency, µM, for the others: max response, negative = inhibition, usual class: inhibitors; 0.93% of 400,000 active
# Target sequence (P11473 whole entry, looked up): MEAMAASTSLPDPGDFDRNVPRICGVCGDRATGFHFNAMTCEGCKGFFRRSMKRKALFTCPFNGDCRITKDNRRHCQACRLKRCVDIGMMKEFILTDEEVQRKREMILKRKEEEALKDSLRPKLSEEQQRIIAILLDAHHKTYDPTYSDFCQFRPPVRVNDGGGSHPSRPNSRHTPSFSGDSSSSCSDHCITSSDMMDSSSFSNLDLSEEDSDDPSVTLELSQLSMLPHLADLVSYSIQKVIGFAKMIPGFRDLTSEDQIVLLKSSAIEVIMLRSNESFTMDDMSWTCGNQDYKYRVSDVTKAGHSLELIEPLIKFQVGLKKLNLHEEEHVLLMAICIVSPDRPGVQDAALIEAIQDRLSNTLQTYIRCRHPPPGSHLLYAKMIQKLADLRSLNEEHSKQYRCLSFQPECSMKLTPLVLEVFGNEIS
#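 After 23 nl compound addition and a short centrifugation, plates sat for 2 hours at ambient temperature; polarization of fluorescence then indicated loss of VDR binding to peptide SRC2-3.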
# PLK1 PBD block: inhibitors of human PLK1 polo-box domain binding; Plk1 PBD binding of FITC phosphopeptide, fluorescence polarization; Potency, µM, for inactives: max response, negative = inhibition, hits mostly inhibitors; P53350; 2.8% of 360,000 active; also: series mostly up to about 57 µM; nearly all actives have a fitted effect of over 65% in size
# * hit, by the source's call; ? = inconclusive; / = no result shown; [ ] = another dose, or the depositor's remark. The list is not random: actives were taken first. Their share in the collection is about 3%. Calls follow the shape of the dose curve; as a rule, active = well fitted curve in the direction sought with a large enough effect; inconclusive = small, poorly fitted or top-dose-only effect, or another doubt; inactive = no such curve, though single readings can be large; an effect the other way counts as inactive or inconclusive. % is scaled to controls: 0 for no effect and ±100 for the full control effect; potency is read from the fitted curve at half-maximal effect.
SMILES,12-LOX inh,GCN5L2 inh,VDR inhibitor,PLK1 PBD block
CC(NC(=O)C1CCN(CCOc2ccc(Cl)cc2)CC1)c1cccc2ccccc12 (stereo not drawn),22µM*,/,/,-17%
COc1cc(/C=C/C(O)=C/C(=O)/C=C/c2ccc(O)cc2)ccc1O,13µM*,-2%,1%,40%
O=C(Nc1ccc(F)cc1)Nc1nnc(Cc2ccccc2F)s1,27%,-17%,71µM*,17µM*
CC(C)c1ccc(NC(=S)Nc2ccc3cn[nH]c3c2)cc1,?,-8%,-4%,-13%
COC(=O)c1ccc(C(=S)N2CCOCC2)cc1,?,0%,-1%,12µM*
CCC(Oc1ccccc1)C(=O)Nc1cc(C(=O)OCc2cc(=O)n3oc(C)cc3n2)ccc1OC (stereo not drawn),-6%,/,/,/
CCC1Oc2ccc(NS(=O)(=O)c3ccc(Cl)cc3)cc2CN(Cc2ccc(F)cc2)C1=O (stereo not drawn),-20%,/,/,/
Cc1ccc(NC(=O)C2=C(c3ccccc3)NC(=S)NC2c2ccc(C(C)(C)C)cc2)cc1 (stereo not drawn),14µM*,/,/,/
Cc1cnc(NC(=O)C2CCN(c3ccc(C#N)cn3)CC2)s1,4%,/,/,/
COc1ccc(-c2cc(C(F)(F)F)n3ncc(C(=O)NCC4CCCO4)c3n2)cc1 (stereo not drawn),4%,-4%,-10%,7.5µM*
CCCCn1c(=O)[nH]c(=O)c2c1nc(COC(=O)C=C(C)C)n2CC,29%,/,/,/
COc1ccc(Cl)cc1NC(=O)c1ccccc1C,5%,-3%,-13%,-3%
O=C(Cn1cc(S(=O)(=O)N2CCCC2)ccc1=O)c1c[nH]c2ccccc12,-8%,/,/,/
Cc1cc(N2CCN(S(=O)(=O)c3ccc(Cl)c(C(F)(F)F)c3)CC2)nc(C(C)C)n1,-27%,/,/,/
O=C(CCN1CCCCC1)c1ccc2c(c1)OCCO2,-30%,0%,-78%,?
CCN(CC)CC1CCN(C(=O)c2cc(=O)[nH]c3ccccc23)CC1,59%,/,/,/
CCOc1ccc(Nc2nc3cc(S(=O)(=O)N(CC)CC)ccc3o2)cc1,/,-12%,79µM*,5.3µM*
Cc1ccc(-c2noc(COc3ccccc3C)n2)cc1,-2%,-15%,3%,-3%
Cc1cc(C)n(-c2nc3ccccc3c(=O)n2OCC(N)=O)n1,0%,3%,1%,-4%
Cc1ccc(S(=O)(=O)/N=C2\C=C(Nc3cccc(C(=O)O)c3)C(=O)c3ccccc32)cc1,-17%,-20%,-1%,60µM*
CC(C)[C@@H]1Cc2[nH][nH]c(=O)c2[C@H](c2ccc(F)cc2)O1,-22%,/,/,24µM*
Cc1ccc(O)c(C(=O)N(C)Cc2c(F)cccc2Cl)c1,40µM*,/,/,/
C=CCOc1ccc(C2NC(=S)NC3=C2CCc2ccccc23)cc1 (stereo not drawn),?,3%,6%,?
COC(=O)c1ccc(NCc2c(O)ccc(O)c2Br)cc1Cl,0.89µM*,/,?,?
CN(C)CCNc1oc(-c2ccc(F)cc2)nc1C#N,23%,/,/,/
SMILES,12-LOX inh,GCN5L2 inh,VDR inhibitor,PLK1 PBD block
NC(=S)N/N=C/c1ccccc1OC(=O)/C=C/c1ccccc1,5.6µM*,-1%,?,-22%
COc1cccc(C(=O)NC[C@@H]2CC[C@H]3C[C@@H]2C3(C)C)c1,-4%[176 µM],/,/,/
Cc1ccoc1C(=O)NCCNC(=O)c1occc1C,4%,-25%,15%,-1%
Cc1cc(O)c2ccccc2c1O,/,-11%,35µM*,/
O=c1[nH]c(=S)[nH]cc1Oc1ccc(Br)cc1Br,11µM*,/,18%,?
COc1ccccc1C(=O)N1CCc2nc(C3CC3)nc(-c3ccc(Cl)cc3)c2C1,45µM*,/,/,/
COc1ccccc1NS(=O)(=O)c1cc(NC(=S)NCCN2CCOCC2)ccc1N1CCOCC1,50µM*,-1%,79µM*,5.3µM*
COC1(NS(=O)(=O)c2ccc(Br)cc2)C(C)=CC(=O)C=C1C,0%,-12%,9%,6.7µM*
CCn1c(=S)[nH]c2cc(S(=O)(=O)N3CCCCC3)ccc21,-28%,-16%,6%,27µM*
Cc1cc(C)n(CCc2nc(-c3ccco3)cs2)n1,?,-23%,?,16µM*
Cc1cc(NS(=O)(=O)c2ccc(NC(=O)c3cc(-c4ccccc4Cl)nc4ccccc34)cc2)no1,-17%,-5%,7%,67µM*
Cc1ccc(/C=C2\SC(N3CCCCC3)=NC2=O)cc1,12%,-4%,?,24µM*
CC(C)c1cnc(C2CCN(C(=O)OC(C)(C)C)CC2)[nH]1,2%[12.5 µM],/,/,/
O=C1CCCC(O)=C1Sc1ccccc1C(=O)O,?,2%,-16%,21µM*
COc1ccc(CNC(=O)c2sc3nc4c(c(C(F)(F)F)c3c2N)CCC4)cc1OC,-18%,-22%,40µM*,?
